Data on eight molecules can be found in PubChem BioAssay (Tox21).

Records with an inconclusive call do not appear. A structure can be active in one record and inactive in another. Calls of active or inactive are those of the source. Unless noted, calls follow the shape of the dose curve; as a rule, active = well fitted curve in the direction sought with a large enough effect in the repeat runs; inconclusive = weak or mixed curves; inactive = no such curve, though single readings can be large; an effect the other way counts as inactive or inconclusive.

Assay [1] in a line: qHTS assay to identify small molecule agonists of the peroxisome proliferator-activated receptor delta (PPARd) signaling pathway - cell viability counter screen (AID 743211). Also: nearly all actives have a fitted effect of over 55% in size. In a few lines:
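HEK293H PPARd-bla, 3000 cells/well; 5 h preincubation 37C/5% CO2; cpd in DMSO, 17 h 37C; B/G FRET substrate 2 h RT; CellTiter-Glo 30 min RT, luminescence.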

Assay [2] is described as follows: qHTS assay to identify small molecule antagonists of the peroxisome proliferator-activated receptor delta (PPARd) signaling pathway - cell viability counter screen (AID 743213). Also: nearly all actives have a fitted effect of over 50% in size. In a few lines:
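Agonist-stimulated (L165041, 300 nM final) HEK293H PPARd UAS-bla cells are exposed to compounds for 17 h at 37 C, and ATP-based luminescence (CellTiter-Glo) from the same wells reports cytotoxicity.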
On the technique in general: Quantitative high-throughput screening tests each substance at several concentrations.

The nature of assay [3]: qHTS assay to identify small molecule agonists of the farnesoid-X-receptor (FXR) signaling pathway - cell viability counter screen (AID 743218). Also: nearly all actives have a fitted effect of over 45% in size. In a few lines: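 FXR-UAS-bla HEK 293T cells, plated 5 h at 37 C, were exposed to compounds for 16 h at 37 C. CellTiter-Glo was then added to the same wells as the bla readout; luminescence read after 30 min at room temperature.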

Assay [4] is described as follows: qHTS assay to identify small molecule antagonists of the farnesoid-X-receptor (FXR) signaling pathway - cell viability counter screen (AID 743221; active = well fitted cell-killing curve with a large enough effect in the repeat runs, not every such curve was filed as active; also: nearly all actives have a fitted effect of over 50% in size). In a few lines:
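Luminescence from CellTiter-Glo measures cytotoxicity in GeneBLAzer FXR-UAS-bla HEK 293T cells. Cells were exposed to compounds with 50 uM chenodeoxycholic acid (final) for 16 h at 37 C, in wells also used for the reporter readout.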

Assay [5] concerns the target Vitamin D3 receptor (Homo sapiens) (UniProt P11473). In words: qHTS assay to identify small molecule agonists of the vitamin D receptor (VDR) signaling pathway (AID 743222; calls by dose curve). In a few lines:
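VDR-bla cells were plated 4 h at 37C/5% CO2, then exposed to compounds in DMSO for 16 h. After LiveBLAzer B/G FRET substrate addition and 2 h at room temperature, beta-lactamase reporter fluorescence was read.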

Assay [6] shares this target. In words: qHTS assay to identify small molecule antagonists of the vitamin D receptor (VDR) signaling pathway (AID 743223; active = well fitted inhibition curve with a large enough effect in the signal ratio in the repeat runs, not every such curve was filed as active; the % refers to the signal ratio). In a few lines:
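Antagonist mode uses 1alpha,25-dihydroxyvitamin D3 at 3 nM final as stimulus. VDR-bla cells receive compounds in DMSO, incubate 16 h at 37C, then a beta-lactamase FRET substrate for 2 h at room temperature before fluorescence measurement.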

A short description of assay [7]: qHTS assay to identify small molecule agonists of the vitamin D receptor (VDR) signaling pathway - cell viability counter screen (AID 743224). Also: series mostly up to about 63 µM; nearly all actives have a fitted effect of over 50% in size. Summed up:
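VDR-bla cells were preincubated 4 h at 37C/5% CO2, then exposed to compounds for 16 h. After the 2 h room-temperature bla FRET read, CellTiter-Glo was added to the same wells and luminescence read after 30 min.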

Assay [8] can be described thus: qHTS assay to identify small molecule agonists of the NFkB signaling pathway (AID 1159509; active = well fitted curve in the direction sought with a large enough effect in the signal ratio in the repeat runs, not every such curve was filed as active; the % refers to the signal ratio; also: series mostly up to about 61 µM). In a few lines: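 After overnight attachment, reporter cells received test compounds, DMSO or positive controls and were incubated 5 hr at 37 C. FRET substrate was then added for 1.5 hr at room temperature before dual-emission fluorescence reading.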
Assay [9] is described as follows: qHTS assay to identify small molecule agonists of the NFkB signaling pathway - cell viability counter screen (AID 1159515; calls by dose curve; also: series mostly up to about 61 µM; nearly all actives have a fitted effect of over 55% in size). Summed up:
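NFkB-bla ME-180 cells, 2,000/well, were plated overnight at 37 C, 5% CO2, then exposed to compounds in DMSO for 5 hr. After the bla FRET read, CellTiter-Glo was added to the same wells; luminescence was read after 30 min at room temperature.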

Assay [10] can be described thus: qHTS assay to identify small molecule agonists of the endoplasmic reticulum stress response signaling pathway (AID 1159516; active = well fitted activation curve with a large enough effect in the signal ratio in the repeat runs, not every such curve was filed as active; the % refers to the signal ratio). Summed up: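 CellSensor ESRE-bla HeLa cells, carrying a beta-lactamase reporter driven by the ER stress response element, were plated overnight and exposed to compounds for 5 hr at 37 C. Reporter activity was read as FRET substrate fluorescence after 2 hr at room temperature.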

Assay [11] in a line: qHTS assay to identify small molecule agonists of the endoplasmic reticulum stress response signaling pathway - cell viability counter screen (AID 1159517; calls by dose curve; also: series mostly up to about 61 µM; nearly all actives have a fitted effect of over 50% in size). Summed up: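 Cells, HeLa ESRE-bla; density, 1,500/well; dosing, 5 hr at 37 C, 5% CO2; readout, CellTiter-Glo luminescence after 30 min RT.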
Assay [12] is described as follows: qHTS assay to identify small molecule antagonists of the retinoid-related orphan receptor gamma (ROR-gamma) signaling pathway - cell viability counter screen (AID 1159520). Also: nearly all actives have a fitted effect of over 50% in size. Summed up:
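Cytotoxicity was read from cellular ATP (CellTiter-Glo luminescence) after 16 hr at 37 C with 1 uM doxycycline induction. The inducer was added 2 hr after compound transfer to Tet-on ROR gamma CHO cells.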

In assay [13] the target is Nuclear receptor ROR-gamma (Homo sapiens) (UniProt P51449). Nature of the assay: qHTS assay to identify small molecule antagonists of the retinoid-related orphan receptor gamma (ROR-gamma) signaling pathway (AID 1159521; also: nearly all actives have a fitted effect of over 50% in size; also: potency is read from the fitted curve at half-maximal effect). In a few lines: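 CHO Tet-on RORγ, RORE-luc reporter. Cpd 2 h pre-incubation, then dox hyclate 1 uM final, 16 h, 37 C/5% CO2. ONE-Glo luminescence; decrease = antagonist.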

A short description of assay [14]: qHTS assay to identify small molecule agonists of the AP-1 signaling pathway - cell viability counter screen (AID 1159525; calls by dose curve; also: nearly all actives have a fitted effect of over 55% in size). Summed up: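 Luminescent ATP readout (Cell Titer Glo, 30 min RT), normalised to DMSO and tetra n-octyl ammonium bromide controls. Cells were ME-180 AP-1-bla in 0.5% dialyzed FBS Opti-MEM, with a 5 h, 37 °C compound exposure.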
Assay [15] can be described thus: qHTS assay to identify small molecule agonists of the AP-1 signaling pathway (AID 1159526; calls by dose curve).
The target in assay [16] is Peroxisome proliferator-activated receptor delta (Homo sapiens) (UniProt Q03181). Nature of the assay: qHTS assay to identify small molecule agonists of the peroxisome proliferator-activated receptor delta (PPARd) signaling pathway (AID 743212; calls by dose curve). In a few lines:
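HEK293H UAS-bla reporter cells, human PPARd system; compounds delivered in DMSO after 5 h plating, then at 37 C. Beta-lactamase FRET read, 2 h RT substrate step.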

Assay [17] has the same target. In words: qHTS assay to identify small molecule antagonists of the peroxisome proliferator-activated receptor delta (PPARd) signaling pathway (AID 743215; active = well fitted inhibition curve with a large enough effect in the signal ratio in the repeat runs, not every such curve was filed as active; the % refers to the signal ratio; also: series mostly up to about 62 µM). Summed up:
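PPARd UAS-bla HEK293H cells were pre-incubated 5 h at 37 C, then given test compounds in DMSO plus agonist L165041 (300 nM final). After 17 h at 37 C, beta-lactamase FRET substrate was added; fluorescence read after 2 h at room temperature.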

The target of assay [18] is Bile acid receptor (Homo sapiens) (UniProt Q96RI1). In words: qHTS assay to identify small molecule agonists of the farnesoid-X-receptor (FXR) signaling pathway (AID 743220; active = well fitted activation curve with a large enough effect in the signal ratio in the repeat runs, not every such curve was filed as active; the % refers to the signal ratio). In a few lines:
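Beta-lactamase reporter under UAS control in GeneBLAzer FXR HEK 293T cells (5000/well) measured with LiveBLAzer FRET substrate after 2 h at room temperature. Compound exposure lasted 16 h at 37C.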

A short description of assay [19]: qHTS assay to identify small molecule antagonists of the vitamin D receptor (VDR) signaling pathway - cell viability counter screen (AID 743225). Also: nearly all actives have a fitted effect of over 50% in size. In a few lines:
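Read-out: CellTiter-Glo luminescence measured 30 min after reagent addition at room temperature. Cells were VDR-bla HEK 293T exposed 16 h at 37C, 5% CO2, to compound with 3 nM final calcitriol agonist.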

Chain of Peroxisome proliferator-activated receptor delta (Homo sapiens) (Q03181 whole entry, looked up): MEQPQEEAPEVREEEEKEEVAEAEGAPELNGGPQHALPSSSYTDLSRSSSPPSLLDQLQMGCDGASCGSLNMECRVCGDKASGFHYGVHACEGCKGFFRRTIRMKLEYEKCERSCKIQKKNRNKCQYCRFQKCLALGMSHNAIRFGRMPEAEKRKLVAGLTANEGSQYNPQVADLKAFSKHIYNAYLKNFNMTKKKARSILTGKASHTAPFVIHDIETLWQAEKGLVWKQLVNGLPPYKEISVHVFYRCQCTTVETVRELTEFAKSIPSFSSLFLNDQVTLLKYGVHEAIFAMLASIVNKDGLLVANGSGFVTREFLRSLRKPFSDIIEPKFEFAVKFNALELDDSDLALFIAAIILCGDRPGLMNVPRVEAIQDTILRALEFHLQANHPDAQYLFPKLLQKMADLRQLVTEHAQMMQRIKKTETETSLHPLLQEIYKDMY
Chain of Bile acid receptor (Homo sapiens) (Q96RI1 whole entry, looked up): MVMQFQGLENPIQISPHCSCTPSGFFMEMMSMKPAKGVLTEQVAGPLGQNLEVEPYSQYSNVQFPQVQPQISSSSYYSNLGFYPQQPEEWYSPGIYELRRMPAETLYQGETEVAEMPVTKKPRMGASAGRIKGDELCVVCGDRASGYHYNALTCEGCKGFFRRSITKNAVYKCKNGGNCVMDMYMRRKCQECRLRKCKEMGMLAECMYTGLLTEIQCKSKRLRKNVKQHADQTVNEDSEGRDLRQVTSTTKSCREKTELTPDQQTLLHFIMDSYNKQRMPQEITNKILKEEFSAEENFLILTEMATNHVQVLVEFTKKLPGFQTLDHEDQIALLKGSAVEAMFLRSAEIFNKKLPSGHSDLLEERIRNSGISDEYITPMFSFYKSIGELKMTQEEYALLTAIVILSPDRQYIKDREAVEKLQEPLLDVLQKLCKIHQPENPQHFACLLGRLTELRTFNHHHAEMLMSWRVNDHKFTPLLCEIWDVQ
Chain of Vitamin D3 receptor (Homo sapiens) (P11473 whole entry, looked up): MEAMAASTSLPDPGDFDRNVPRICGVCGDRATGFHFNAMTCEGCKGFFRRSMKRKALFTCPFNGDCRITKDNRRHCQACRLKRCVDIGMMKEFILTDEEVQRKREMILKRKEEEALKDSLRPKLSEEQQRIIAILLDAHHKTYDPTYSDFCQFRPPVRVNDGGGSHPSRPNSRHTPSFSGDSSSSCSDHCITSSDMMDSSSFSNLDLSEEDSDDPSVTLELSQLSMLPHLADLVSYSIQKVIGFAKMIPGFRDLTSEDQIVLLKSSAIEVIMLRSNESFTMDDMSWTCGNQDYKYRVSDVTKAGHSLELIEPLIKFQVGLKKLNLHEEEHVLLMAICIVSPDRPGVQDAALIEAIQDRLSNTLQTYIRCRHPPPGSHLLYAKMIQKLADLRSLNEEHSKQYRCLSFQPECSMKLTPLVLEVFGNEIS

For `Oc1ccc(Cl)cc1`, the Potency result in [1], in assay [3], in assay [4], in assay [7], in assay [13] and in [15] was “inactive” in each case. Besides, the call in assay [2], in assay [5], in [6], in [8], in [9] and in assay [10] was inactive. Moreover, the outcome in assay [11], in assay [12] and in [14] was inactive.

As to `Cc1cccc(N)c1C`, the outcome in assay [16], in [2], in [17], in assay [18], in assay [5] and in assay [6] was inactive. The outcome in [19], in [8], in [9], in [10], in assay [11] and in assay [12] was inactive. The molecule was called inactive in assay [14]. The Potency result in assay [3], in [4], in assay [7], in assay [13] and in assay [15] was “inactive” each time.

For `C=C(C)C(=O)OCC(CC)CCCC` (stereo not drawn), the Potency entry in assay [1], in [3], in assay [4], in assay [7] and in [15] was “inactive” each time. The molecule was called inactive in assay [2], in assay [5], in assay [6], in assay [19], in [8] and in assay [9]. The result in [10], in assay [11], in [12] and in assay [14] was inactive. For the same molecule, in assay [13], the Potency is 49.5 µM (active) and inactive.

For `C=CCN=C=S`, the molecule was called inactive in [16], in assay [2], in assay [17], in assay [18], in assay [5] and in [6]. Further, the molecule was classed as inactive in [8], in assay [9], in assay [10], in [11], in assay [12] and in assay [14]. For the same molecule, the Potency entry in [3], in [4], in assay [7], in [13] and in assay [15] was “inactive” each time.

For the molecule `O=[N+]([O-])c1ccc(Cl)cc1`, the Potency result in assay [1], in [3], in assay [4], in [7], in assay [13] and in [15] was “inactive” in each case. Besides, the outcome in assay [2], in assay [5], in [6], in assay [8], in assay [9] and in [10] was inactive. Further, the outcome in assay [11], in assay [12] and in [14] was inactive.

Turning to `COc1nc(NC(C)C)nc(NC(C)C)n1`, the outcome in [16], in assay [2], in assay [17], in assay [18], in [5] and in assay [6] was inactive. Also, the molecule was classed as inactive in assay [8], in assay [9], in assay [10], in assay [11], in assay [12] and in assay [14]. The Potency entry in assay [3], in assay [4], in assay [7], in assay [13] and in assay [15] was “inactive” throughout.

As for `O=C(O)C(Br)Br`, the Potency result in [1], in assay [3], in [4], in assay [7], in assay [13] and in assay [15] was “inactive” each time. For the same molecule, the call in assay [2], in [18], in assay [5], in assay [6], in [19] and in assay [8] was inactive. The call in [9], in [10], in [11], in assay [12] and in assay [14] was inactive.

`CSc1nnc(C(C)(C)C)c(=O)n1N`: the molecule was classed as inactive in assay [16], in assay [2], in assay [17], in assay [18], in assay [5] and in assay [6]. The call in assay [19], in [8], in assay [9], in assay [10], in [11] and in assay [12] was inactive. Besides, in [14], the result was inactive. Also, the Potency entry in assay [3], in assay [4], in [7], in assay [13] and in [15] was “inactive” throughout.
